BoNT F protease: inhibitors of Botulinum neurotoxin F light chain protease; Multiplex microsphere protease cleavage assay, flow cytometry; inhibition, % at 10 µM; hit rate 0.22% among 360,000; AID 588497; in the data active = inhibition above about 35%, passing the limit was not always enough; inconclusive = no clear call, values can overlap the other calls
Autofluor counter: compound fluorescence in toxin protease inhibitor counterscreen. compound autofluorescence counterscreen, microsphere flow cytometry; stronger effect = higher value. fluorescence intensity (test concentration not listed). hit rate 3.1% among 360,000. AID 624483; in the data active = fluorescence intensity above about 16000; inconclusive = no clear call, values can overlap the other calls
BJeLR viability: kills HRASV12-expressing BJeLR cells. AID 1554. hit rate 0.17% among 300,000. BJeLR (HRASV12) viability, CellTiter-Glo ATP luminescence, 48 h. inhibition, % (no concentration beside the values); in the data active = inhibition above about 50%; inconclusive = no clear call, values can overlap the other calls
Anthrax LF inh2: inhibitors of Bacillus anthracis lethal factor protease; multiplex microsphere protease cleavage assay, LF; inhibition, % at 10 µM; AID 588501; P15917; hit rate 0.12% among 360,000
Target sequence (P15917 whole entry, looked up): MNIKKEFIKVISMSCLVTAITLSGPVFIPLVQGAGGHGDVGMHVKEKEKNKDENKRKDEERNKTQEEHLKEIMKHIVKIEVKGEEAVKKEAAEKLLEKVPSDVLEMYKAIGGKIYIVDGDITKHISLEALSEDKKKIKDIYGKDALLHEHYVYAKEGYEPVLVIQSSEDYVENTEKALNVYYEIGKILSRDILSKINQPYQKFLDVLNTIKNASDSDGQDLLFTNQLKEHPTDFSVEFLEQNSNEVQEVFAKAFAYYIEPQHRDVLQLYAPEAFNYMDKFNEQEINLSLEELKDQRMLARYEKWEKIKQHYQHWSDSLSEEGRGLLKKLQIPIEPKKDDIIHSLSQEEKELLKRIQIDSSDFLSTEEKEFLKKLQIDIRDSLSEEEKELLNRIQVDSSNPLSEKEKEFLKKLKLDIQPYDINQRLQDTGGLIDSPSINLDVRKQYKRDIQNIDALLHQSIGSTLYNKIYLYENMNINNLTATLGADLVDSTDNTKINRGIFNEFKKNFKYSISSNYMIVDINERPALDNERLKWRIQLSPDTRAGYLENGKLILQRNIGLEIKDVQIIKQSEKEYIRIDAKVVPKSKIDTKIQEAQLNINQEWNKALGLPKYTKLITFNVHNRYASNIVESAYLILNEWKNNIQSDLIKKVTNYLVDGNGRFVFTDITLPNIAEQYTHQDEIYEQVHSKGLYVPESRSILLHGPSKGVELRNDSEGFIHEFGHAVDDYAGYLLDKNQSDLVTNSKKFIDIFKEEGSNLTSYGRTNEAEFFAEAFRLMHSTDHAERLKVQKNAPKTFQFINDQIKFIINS
BoNT-A LC inh2: blocks Botulinum neurotoxin A light chain protease; inhibition, % at 10 µM; hit rate 0.17% among 360,000; AID 588499; multiplex microsphere protease substrate cleavage, flow cytometry
BH1578 lux ind: induces V. cholerae light production without autoinducers; activation, % at 18.7 µM; V. cholerae BH1578 lux reporter, luminescence, 6 h; hit rate 0.16% among 350,000; in the data active = activation mostly above about 9.7%, no sharp cut-off; inconclusive = no clear call, values can overlap the other calls; inactive = mostly below about 3.7%
Of the large screens only hits and unclear results are named; the others gave an inactive call. Shown are actives, neighbours in structure and some others; about 3.7% of the full set was active somewhere. Cut-off read from the data, not from the text of the source, unless noted: active = inhibition above about 30%; inconclusive = no clear call, values can overlap the other calls; inactive = below that.

N#Cc1ccc(NC(=O)C2CC(c3ccc(F)cc3)=NO2)cc1 (configuration not stated)	Autofluor counter 22651
COC(=O)Nc1ccc(Oc2ccccc2)cc1	Autofluor counter 21537
COc1cc(OC)nc(NC(C)=O)n1	Autofluor counter 23958
CC1=C(C(=O)N(C(C)C)C(C)C)CC(CC(=O)NC2CC2)C(=O)N1CCCN1CCCC1=O (configuration not stated)	none (no result: BJeLR viability, BH1578 lux ind)
CCN1/C(=C\C=C\C2=[N+](CC)c3ccccc3C2(C)C)C(C)(C)c2ccccc21	BJeLR viability 88, BoNT-A LC inh2 92
Cc1cn([C@H]2C[C@H](O)[C@@H](CNCc3cccn3-c3nccs3)O2)c(=O)[nH]c1=O	none (no result: BJeLR viability)
CC(C)C(c1nnnn1C(C)(C)C)N1CCOCC1 (configuration not stated)	none
c1ccc(OCc2nc3ccccc3[nH]2)cc1	Autofluor counter 22117
Cc1nn(CC(=O)Nc2ccc3c(c2)OCCO3)c(C)c1[N+](=O)[O-]	none (no result: BJeLR viability)
COc1ccccc1NS(=O)(=O)c1cccc(C(=O)NCC(c2ccccc2OC)N2CCCC2)c1 (configuration not stated)	Autofluor counter 20056
c1ccc(N=NC2=NN(c3ccccc3)CS2)cc1	none (no result: BJeLR viability)
CCNc1ccc(Br)cc(C(=O)/C=C/c2ccc(Cl)cc2)c1=O	none
COc1ccc(C(=O)c2ccc(Br)cc2)cc1	Autofluor counter 20227
Cc1ccc(S(=O)(=O)N2[C@@H](c3cccc(Cl)c3)C(C(=O)OC(C)(C)C)=CC[C@H]2c2cccc(Cl)c2)cc1	none (no result: BJeLR viability, BH1578 lux ind)
O=C(CCC1CCCCC1)Nc1ccccc1O	Autofluor counter 16345
O=C(CCCn1c(=S)[nH]c2ccccc2c1=O)NC1CCCC1	Autofluor counter 16938
COc1ccc([C@H]2C[C@H](n3cc(COC(=O)c4ccccc4)nn3)[C@@H](O)CN2C(=O)c2cccs2)cc1	none (no result: BJeLR viability)
CC(=O)Nc1ccc(NC(=O)c2ccco2)cc1	Autofluor counter 22348
NC(=O)c1cnn2c(C(F)(F)F)cc(-c3ccccc3)nc12	none
O=C(CSc1nnc(-c2ccccc2)n1Cc1ccccc1)N1CCOCC1	none
CC1(C)CC(=O)C(C=NCCN2CCN(C(=S)Nc3ccc(F)cc3)CC2)=C(O)C1	Autofluor counter 16455, BoNT-A LC inh2 inconclusive
CCN(C(=O)C1CCCCC1)c1nnc(-c2cccnc2)s1	none
CN(C(=O)c1cccc(NC(=O)Cc2ccc(NC(=O)C3CCN(C(=O)c4ccccc4)CC3)cc2)c1)C1CCCCC1	none (no result: BJeLR viability)
COc1ccc(-c2cc(NC(C)=O)c3ncc(-c4ccccc4)n3c2)c(OC)c1	none (no result: BJeLR viability)
Nc1ccn([C@@H]2O[C@H](CN=C3NS(=O)(=O)c4ccccc43)[C@@H](O)[C@H]2O)c(=O)n1	none (no result: BJeLR viability)
O=C(NC1CCCC1)C(c1ccccn1)N(C(=O)c1csnn1)C1CC1 (configuration not stated)	Autofluor counter 16748
CN(C)C(=O)N1CCCC(C(=O)NCc2ccccc2)C1 (configuration not stated)	none
Cc1cc(O)c(NC(=O)c2ccc(Br)o2)cc1C	Autofluor counter 21608
CN(C)Cc1c(O)ccc2occ(C(=O)c3ccccc3)c12	Autofluor counter 22642
O=C(C1COc2ccccc2O1)N1CCCC1 (configuration not stated)	Autofluor counter 20678, BoNT-A LC inh2 inconclusive
O=C(CN1CCOCC1)Nc1c(C(=O)C2CC2)oc2ccccc12	none
Cc1cc(C(=O)CSc2nc(N)cc(=O)[nH]2)c(C)n1CC1CCCO1 (configuration not stated)	none (no result: BJeLR viability)
Oc1ccc(Cl)cc1CNCC1CCCO1 (configuration not stated)	Autofluor counter 20694
CCC(c1nnnn1-c1ccc2c(c1)OCCO2)N1CCN(c2ccc(C)cc2)CC1 (configuration not stated)	none (no result: BJeLR viability, BH1578 lux ind)
O=C1CCCc2nc(N3CCN(Cc4ccccc4)CC3)ncc21	Autofluor counter 17293, BoNT-A LC inh2 inconclusive
CSc1nc(=O)n2cccc(C)c2n1	Autofluor counter 21767
CC(C)NC(=S)N(C)C1(c2ccccc2Cl)CCCCC1=O (configuration not stated)	none
Cn1cnc(Sc2ncnc3nc[nH]c23)c1[N+](=O)[O-]	BJeLR viability 53.7
CSc1nsc(SCC(=O)Nc2c(C)n(C)n(-c3ccccc3)c2=O)n1	Autofluor counter 20801
CCc1ccc2c(c1)C(c1cccs1)=NNC(c1cccnc1)=N2	Autofluor counter 19854, BoNT-A LC inh2 inconclusive
CCN1CCN(c2nc3ccccc3s2)CC1	Autofluor counter 20785, BoNT-A LC inh2 inconclusive
O=C(OCc1ccccc1)N1CCC2CC1c1ccc(N3CCN(Cc4ccc5c(c4)OCO5)CC3)cc12 (configuration not stated)	none (no result: BJeLR viability, BH1578 lux ind)
O=C(NCc1ccco1)c1nc2c(nnn2Cc2ccccc2Cl)c(=O)[nH]1	none
CN(C(=S)Nc1ccccc1F)C1(c2ccccc2Cl)CCCCC1=O (configuration not stated)	Autofluor counter 20195
CC1(C(=O)NS(=O)(=O)Cc2ccccc2C(F)(F)F)CCN1C(=O)Cc1cccs1 (configuration not stated)	none (no result: BJeLR viability)
CC1(Cc2ccc(Cl)s2)C(=O)Nc2c(Cl)ccc(Cl)c21 (configuration not stated)	none (no result: BJeLR viability)
Cc1noc(C)c1NC(=O)N(C)C[C@@H]1Oc2cc(Br)ccc2S(=O)(=O)N([C@H](C)CO)C[C@@H]1C	none (no result: BJeLR viability)
CCOC(=O)N1CCN(C(=O)c2ccc3c(=O)n(-c4ccc(OC)cc4)c(=S)[nH]c3c2)CC1	none (no result: BH1578 lux ind)
COc1cc2c3c(cccc3c1)C(=O)N(CCN1CCCC1)C2=O	none (no result: BJeLR viability)
Cc1ccc(S(=O)(=O)/N=c2\sccn2C)cc1	BH1578 lux ind 46
COC(=O)c1cc(OC)c(OC)cc1NC(=O)CCN1C(=O)C2CCCCC2C1=O (configuration not stated)	none (no result: BJeLR viability)
CC(C(=O)N1CCCC1)N(c1ccc(Cl)cc1)S(C)(=O)=O (configuration not stated)	none (no result: BJeLR viability)
Cc1cc(Nc2ccccc2C(=O)O)nc2nc3ccccc3c(=O)n12	Autofluor counter 16916
COc1ccc(S(=O)(=O)Nc2ccc(NC(C)=O)cc2)cc1	Autofluor counter 23841
Cc1ccccc1-c1cc2nc(NCc3ccc(N(C)C)cc3)n(C)c(=O)c2s1	none (no result: BJeLR viability)
NS(=O)(=O)c1ccc(-c2ccc(C=NC3CCS(=O)(=O)C3)o2)cc1 (configuration not stated)	none
O=S(=O)(c1cccc2cccnc12)N1CCN(c2ccc(F)cc2)CC1	none
COc1ccccc1Oc1cc(F)nc(N)n1	Autofluor counter 17544, BoNT-A LC inh2 inconclusive
CC(C)CN1C(=O)c2ccc(NC(=O)c3cccs3)cc2C1=O	Autofluor counter 24092, BoNT-A LC inh2 inconclusive
COc1cc(C(=O)Nc2ccc3c(c2)OCO3)ccc1-n1cnnn1	none
O=C(CSc1nnc(Cn2c(=O)sc3ccccc32)n1CCc1ccccc1)N1CCOCC1	Autofluor counter 16901 (no result: BJeLR viability)
Cc1cc2c(C)cc(=O)oc2c2c1NCCC2	Autofluor counter 25354
CC(=O)Nc1ccc(OC(=O)c2cccs2)cc1	Autofluor counter 16646, BoNT-A LC inh2 inconclusive
CCN1C(=O)c2ccccc2S(=O)(=O)c2ccc(C(=O)NCCOC)cc21	BoNT F protease 61
O=C(COc1ccccc1)Nc1nc(-c2ccc(S(=O)(=O)N3CCOCC3)cc2)cs1	none
CCC(=O)Nc1ccc2c(c1)nc1n2CCSC1	none (no result: BoNT F protease, Autofluor counter, Anthrax LF inh2, BoNT-A LC inh2)
COc1cccc(-c2cc3nc(NCc4ccc(C)cc4C)n(C)c(=O)c3s2)c1	none (no result: BJeLR viability)
CCOC(=O)C1CCN(Cc2cnc(Oc3ccc(C(C)(C)C)cc3)s2)CC1	Autofluor counter 21136

Screens as filed in PubChem BioAssay.
